Measured values from ChEMBL document CHEMBL3988442, “University of Dundee, Small-Polar-MMV Screening Library” (2021).

Molecular target: T1, Arginase-2, mitochondrial (Homo sapiens) (UniProt P78540)
T1 sequence (whole entry): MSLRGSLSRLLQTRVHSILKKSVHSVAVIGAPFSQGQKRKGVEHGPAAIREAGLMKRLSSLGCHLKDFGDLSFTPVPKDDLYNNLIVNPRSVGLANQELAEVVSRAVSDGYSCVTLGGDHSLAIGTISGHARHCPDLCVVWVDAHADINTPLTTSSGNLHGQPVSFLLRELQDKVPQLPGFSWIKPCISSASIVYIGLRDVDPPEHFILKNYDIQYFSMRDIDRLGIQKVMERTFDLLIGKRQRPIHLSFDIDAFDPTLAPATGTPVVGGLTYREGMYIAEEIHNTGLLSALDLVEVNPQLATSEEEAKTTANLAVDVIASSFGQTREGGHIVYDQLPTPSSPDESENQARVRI
Experiment: in vitro enzyme assay to detect the production of urea directly proportional to the activity of Arginase II
Type: functional
Parameters: scale not given: in the data most compounds retested in dose-response had high values
Details: 30 µM

| SMILES | Percent Effect |
| --- | --- |
| CNC(=O)[C@H]1C[C@@H]2CN(C(=O)c3ccccn3)C[C@@H]2N1S(C)(=O)=O | 8.11% |
| CCOCCNC(=O)c1cc(Br)c2c(c1)OCCO2 | 9.19% |
| CN1CCN(C(=O)Cn2ccc3c(Cl)cccc32)CC1 | 4.87% |
| Cc1ccc([C@@H]2CN(S(=O)(=O)c3ccccc3)C[C@H]2N(C)C)cc1 | 3.78% |
| Cc1cc(CN(Cc2ccccc2)CC(O)c2cccs2)on1 (configuration not stated) | 3.78% |
| COc1cc(C(=O)N(CCC#N)Cc2ccccn2)ccc1C | 2.7% |
| CCc1nc(C)c(C(=O)NCC2COc3cc(OC)ccc3C2)o1 (configuration not stated) | 5.95% |
| O=C(Cn1nc2c(cc1=O)CSCC2)N[C@@H](Cc1ccccc1)C(=O)O | 11.3% |
| CC1=Nc2c(c(=O)[nH]n2C2CCCCC2)C(c2cccnc2)S1 (configuration not stated) | 2.7% |
| Cc1nn(C)c2c(=O)n(C(C)C)c(NCCc3ccccc3)nc12 | 8.11% |
| COC(=O)c1ccc(C2SC(C)=Nc3c2c(=O)[nH]n3C2CCCC2)cc1 (configuration not stated) | 11.3% |
| OCCN1CCC(c2cncc(-c3cccc(Cl)c3)n2)CC1 | -3.78% |
| NC(=O)CN1CCC(c2cncc(-c3cccc(Cl)c3)n2)CC1 | 2.7% |
| O=C(COC1CCCC1)N1CCCC1c1noc(C2CC2)n1 (configuration not stated) | 5.95% |
| CN1CCC(N(Cc2ccccc2F)C(=O)NCc2ccncc2)CC1 | 5.95% |
| O=C([C@@H]1CCO[C@@H]2CCN(CCc3ccccc3)C[C@@H]21)N1CCCC1 | 11.3% |
| CCn1c(NCc2ccccc2)nc2c(C)nn(C)c2c1=O | 8.11% |
| COc1ccc(C(=O)N2C[C@@H](C(=O)O)[C@H](c3cccc(F)c3)C2)c(O)c1 | 7.03% |
| CC(C)(C)OC(=O)Cn1cccc(S(=O)(=O)N2CCCCCC2)c1=O | 5.95% |
| COc1ccccc1Oc1ncccc1CNC(=O)[C@H](C)O | 4.87% |
| CN(Cc1ccco1)[C@@H]1CN(Cc2cnn(C)c2)[C@@H]2CCCO[C@H]12 | 2.7% |
| CN(Cc1ccccn1)C1CC2(CCN(Cc3ccccn3)CC2)C1 | -16.8% |
| O=c1[nH]c2c(c(=O)n1C1CCCCC1)CCC2Nc1ccccn1 (configuration not stated) | 5.95% |
| CN(C)C1CCCN(C(=O)CCc2csc(N)n2)CC1 (configuration not stated) | 1.62% |
| Cc1cc(NC(=O)C2CN(Cc3ccccc3)CCO2)ccn1 (configuration not stated) | 3.78% |
| Cc1nc(NCC2CC2)nc2c1COCC21CCN(S(=O)(=O)C2CC2)C1 (configuration not stated) | 7.03% |

| SMILES | Percent Effect |
| --- | --- |
| COc1ccc(C(=O)N2C[C@@H](C(=O)O)[C@H](c3ccccc3)C2)c(O)c1 | 9.19% |
| Nc1ccc(C(=O)N2CCCC(c3nccn3Cc3cscn3)C2)cn1 (configuration not stated) | 5.95% |
| COc1ccccc1Oc1ncccc1CNC(=O)[C@@H](N)CCO | -12.4% |
| OC(CN(Cc1ccccc1)Cc1ccccn1)c1cccs1 (configuration not stated) | 11.3% |
| CN(Cc1ccco1)[C@@H]1CN(CC2CCOCC2)C[C@@H]2CCCO[C@@H]21 | 7.03% |
| CC(C)CN1CCC(NC(=O)c2ccc(F)cc2F)CC1 | 7.03% |
| NS(=O)(=O)CCNC(=O)c1cc(Br)c2c(c1)OCCO2 | 8.11% |
| COCc1ccc(C(=O)N(CCC#N)Cc2ccccn2)cc1 | 0.54% |
| O=C(O)C(c1ccc(Cl)c(F)c1)N1CCN(Cc2ccccn2)CC1 (configuration not stated) | 5.95% |
| COCC(=O)N1CCC(c2cncc(-c3cccc(F)c3)n2)CC1 | -5.95% |
| COc1cccc(C(=O)N2C[C@@H](C(=O)O)[C@H](c3ccccc3C)C2)c1 | 5.95% |
| Cc1cccc(NC2CCc3c2[nH]c(=O)n(C2CCCCC2)c3=O)c1C (configuration not stated) | -0.54% |
| COCCC(=O)NCC1COc2cc(OC)ccc2C1 (configuration not stated) | 5.95% |
| Cc1cc(F)c(C(C(=O)O)N2CCN(Cc3ccccn3)CC2)cc1Cl (configuration not stated) | 5.95% |
| COCCCC1CCCN(C(=O)CCc2csc(N)n2)C1 (configuration not stated) | 3.78% |
| CC(C)CN1CCC(NC(=O)c2ccc(Cl)cc2Cl)CC1 | -7.03% |
| Cc1cccc(-c2nc(CN3CC(n4nc(C)cc4C)C3)no2)c1 | 5.95% |
| CN(C)c1ncccc1NC(=O)C1CN(Cc2ccccc2)CCO1 (configuration not stated) | -8.11% |
| CNC(=O)[C@@H]1CCO[C@@H]2CCN(CCc3ccccc3)C[C@H]21 | 8.11% |
| CC1=Nc2c(c(=O)[nH]n2C2CCCC2)C(c2ccc(O)cc2)S1 (configuration not stated) | 5.95% |
| Cc1nn(CCO)c(C)c1CNC1CCc2c(F)cccc21 (configuration not stated) | 5.95% |
| Cc1nc(N2CCN(C(=O)NCc3cscn3)CC2)sc1C | 5.95% |
| COCCN1CCC(c2cncc(-c3cccc(Cl)c3)n2)CC1 | 5.95% |
| CN(C)C(=O)CN1CCCC(c2cncc(-c3cccc(Cl)c3)n2)C1 (configuration not stated) | 1.62% |
| CCc1cc(CNC(=O)N2CCN(c3nc(C)c(C)s3)CC2)on1 | 3.78% |
| CCC(C(=O)NCc1ccncc1)N(c1ccc(F)cc1)S(C)(=O)=O (configuration not stated) | 8.11% |
